JMJD2A Tudor: qHTS Assay for Inhibitors of JMJD2A-Tudor Domain; Potency, µM (doses to about 114 µM), usual class: inhibitors; 390,000 tested, 4.4% active; AlphaScreen JMJD2A-Tudor / H3K4me3 peptide binding; AID 504339, 2011; further: nearly all actives have a fitted effect of over 50% in size
TDP1 block: qHTS Assay for Inhibitors of Tyrosyl-DNA Phosphodiesterase (TDP1); Tyrosyl-DNA phosphodiesterase 1 (Homo sapiens), Q9NUW8; recombinant TDP1, AlphaScreen DNA substrate cleavage; Potency, µM (titrated, usually from 130 µM), hits mostly inhibitors; 350,000 tested, 0.28% active; AID 485290, 2010; further: nearly all actives have a fitted effect of over 40% in size
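E. coli-derived human Tdp1, 1 nM final. Cpd preinc 15 min RT; substrate 15 nM final, 5 min RT; AS bead mix 10 ug/ml final, 10 min RT. Signal loss = tyrosine-FITC cleavage. No-enzyme wells = max signal.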
HP1b chromo inh: HTS for Inhibitors of HP1-beta Chromodomain Interactions with Methylated Histone Tails. AID 540317, 2011. 390,000 tested, 0.56% active. Potency, µM (series often up to 114 µM), actives largely listed as inhibitors. AlphaScreen HP1-beta / biotin-H3K9me3 peptide binding. Chromobox protein homolog 1 (Homo sapiens), P83916; further: nearly all actives have a fitted effect of over 70% in size
Target sequence (P83916 whole entry, looked up): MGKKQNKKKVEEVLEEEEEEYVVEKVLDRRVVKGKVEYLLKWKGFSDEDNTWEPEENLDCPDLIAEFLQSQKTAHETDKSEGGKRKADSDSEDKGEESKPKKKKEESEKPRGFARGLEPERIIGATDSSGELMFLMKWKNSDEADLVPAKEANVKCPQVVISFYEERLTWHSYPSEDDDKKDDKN
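HP1-beta protein (50 nM final) preincubated 30 min at room temperature with biotinylated H3(1-18)K9me3 peptide (50 nM) in PBS pH 7.4, 0.01% Tween-20, then compound added for 30 min. AlphaScreen streptavidin donor/nickel chelate acceptor beads (10 ug/mL final), 30 min dark, luminescence read.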
G9a block: qHTS Assay for Inhibitors of Histone Lysine Methyltransferase G9a. AID 504332, 2011. Potency, µM (top dose mostly 102 µM), actives largely listed as inhibitors. Histone-lysine N-methyltransferase EHMT2 (Homo sapiens), Q96KQ7. G9a H3K9 monomethylation, AlphaScreen, 2 h. 350,000 tested, 8.8% active; further: nearly all actives have a fitted effect of over 75% in size
Target sequence (Q96KQ7 913-1193 limits assumed): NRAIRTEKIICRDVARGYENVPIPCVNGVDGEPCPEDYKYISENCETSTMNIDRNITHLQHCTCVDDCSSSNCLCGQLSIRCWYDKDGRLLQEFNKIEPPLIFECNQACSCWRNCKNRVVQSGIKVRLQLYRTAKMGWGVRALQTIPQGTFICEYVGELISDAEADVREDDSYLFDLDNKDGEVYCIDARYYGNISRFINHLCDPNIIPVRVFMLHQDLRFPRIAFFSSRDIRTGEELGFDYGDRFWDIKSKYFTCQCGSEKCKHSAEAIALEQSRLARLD
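G9a (20 nM) was preincubated 15 min with compound, then reacted 2 h at room temperature with 500 nM biotin-H3K9 peptide and 20 µM SAM. Monomethyl-H3K9 detected by AlphaScreen using anti-H3K9me1 antibody.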
Sfp PPTase inh: qHTS Assay for Inhibitors of Bacillus subtilis Sfp phosphopantetheinyl transferase (PPTase) | Potency, µM, hits mostly inhibitors | 310,000 tested, 3.5% active | Biochemical Sfp PPTase activity, qHTS | 4'-phosphopantetheinyl transferase ffp (Bacillus subtilis), Q9F4F7;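 further: the enzyme is Sfp with the accession as filed and its product quenches rhodamine fluorescence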
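Fluorescence-quenching assay with 15 nM Sfp, 5 uM rhodamine-CoA and 12.5 uM BHQ-2-labelled ybbR peptide in pH 7.6 Hepes/MgCl2 buffer. Enzyme was pre-incubated with compound for 15 min at room temperature. Rate was taken from the 30-min fluorescence change (525/598 nm).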
BAZ2B inh: qHTS Assay for Inhibitors of BAZ2B. 360,000 tested, 4.4% active. Bromodomain adjacent to zinc finger domain protein 2B (Homo sapiens), Q9UIF8. Potency, µM (titrated, usually from 114 µM), hits mostly inhibitors. AlphaScreen BAZ2B-H3K14Ac peptide displacement; further: nearly all actives have a fitted effect of over 60% in size
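Inhibition is scored as reduced AlphaScreen emission. The BAZ2B/b-H3(5-23)K14Ac complex (50 nM each) in PBS pH 7.4, 0.01% Tween-20 meets compound (up to 110 uM) for 30 min at RT before bead addition.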
Each line names hits and unclear results; the compound was inactive in the other large screens; ! = repeats disagree. Rows were chosen to be rich in hits. Some 12% of all compounds tested hit in one or more screens of this group. The call rests on the fitted dose curve; in most records, active means well fitted curve in the direction sought with a large enough effect; inconclusive means small, poorly fitted or top-dose-only effect, or another doubt; inactive means no such curve, though single readings can be large; an effect the other way counts as inactive or inconclusive.

CC(=O)OCC1(C)CN(c2ccccc2)N(C(=O)c2ccc(C(C)(C)C)cc2)C1=O (stereo not drawn)	G9a block 39.8µM
COc1cccc(C2c3c(ncn(-c4ccc(Br)cc4)c3=N)Oc3ccc4ccccc4c32)c1 (stereo not drawn)	JMJD2A Tudor inconclusive (no result: HP1b chromo inh, G9a block, Sfp PPTase inh, BAZ2B inh)
OCCNCCCOc1cc(Cl)ccc1Cl	none
COc1c(CO)cc(CO)cc(CO)c1=O	none (no result: JMJD2A Tudor, HP1b chromo inh, G9a block, BAZ2B inh)
CCCc1sc(C(=O)Nc2nnc(C3CC3)s2)cc1CC	G9a block inconclusive (no result: Sfp PPTase inh)
Nc1ccc(CCn2ccnc2)cc1	JMJD2A Tudor 79.4µM, BAZ2B inh 44.7µM (no result: TDP1 block)
O=C(Cn1c(=O)n(Cc2ccccc2)c(=O)c2oc3ccccc3c21)Nc1ccc(Cl)cc1	none (no result: Sfp PPTase inh)
C=CCn1c(Cc2cccs2)nnc1SCC(=O)c1cccc(Br)c1	G9a block 31.6µM
Cc1cccc(-c2nnc3sc(-c4ccccc4C)nn23)c1	Sfp PPTase inh 50µM
Cc1ccc2nc3n(c(=O)c2c1)-c1ccccc1C(=O)NC3Cc1ccc(O)cc1 (stereo not drawn)	none (no result: JMJD2A Tudor, HP1b chromo inh, G9a block, Sfp PPTase inh, BAZ2B inh)
CC(=O)c1cccc(NC(=O)c2cc(=O)[nH]c3ccccc23)c1	G9a block 45µM (no result: TDP1 block)
COc1ccc(Br)c(C(=O)N(C)CC(=O)Nc2ccc(N3CCOCC3)cc2)c1	G9a block 20µM (no result: TDP1 block, Sfp PPTase inh)
FC(F)(F)c1ccc(C2=Nc3ccccc3NC(c3cccs3)=N2)cc1	none (no result: Sfp PPTase inh)
Cc1cc(N/N=C/c2ccccc2Br)nc2ccccc12	Sfp PPTase inh inconclusive
O=[N+]([O-])c1cccc(-c2c[n+]3c(n2-c2ccccc2)SCC3)c1	none (no result: BAZ2B inh)
Cc1ccc(C2CC(=O)Oc3cc(C)c(Cl)cc32)cc1 (stereo not drawn)	Sfp PPTase inh inconclusive (no result: JMJD2A Tudor, HP1b chromo inh, BAZ2B inh)
COc1ccc(C(=O)NCCc2c[nH]c3ccc(OC)cc23)cc1	BAZ2B inh inconclusive (no result: TDP1 block)
N#Cc1ccc(C(=O)OCC(=O)NC2CCCC2)cc1	G9a block 45µM (no result: TDP1 block)
Cc1ccccc1CN1CCN(C/C=C/c2ccccc2)CC1	JMJD2A Tudor 3.2µM, HP1b chromo inh inconclusive, G9a block inconclusive, Sfp PPTase inh inconclusive
COc1ccc(N2C(=O)/C(=C3/C=CC=CN3C)SC2=S)cc1	G9a block 45µM, Sfp PPTase inh 50µM
O=c1ccc(-c2ccc(S(=O)(=O)Nc3cccc([N+](=O)[O-])c3)s2)n[nH]1	G9a block 70.8µM
COc1cc(CNCCN2CCOCC2)ccc1OCc1ccccc1Cl	none (no result: G9a block)
COc1ccc(C(=O)Oc2cc(C(=S)N3CCOCC3)ccc2OC)cc1	JMJD2A Tudor inconclusive, G9a block 31.6µM
COc1ccc(-c2ccc3ncnc(NCC4CCCO4)c3c2)cc1OC (stereo not drawn)	none (no result: TDP1 block, HP1b chromo inh, G9a block, Sfp PPTase inh, BAZ2B inh)
Cc1cc2c(=O)n(C)c(SCC(=O)NCC3CCCO3)nc2s1 (stereo not drawn)	none (no result: TDP1 block, G9a block, Sfp PPTase inh, BAZ2B inh)
O=C(CSc1nnc(-c2ccc(Br)o2)n1Cc1ccccc1)c1ccccc1F	JMJD2A Tudor inconclusive, G9a block 4.5µM, Sfp PPTase inh 35µM, BAZ2B inh inconclusive
FC(F)(F)Oc1ccc(Nc2nc(N3CCOCC3)nc(N3CCOCC3)n2)cc1	JMJD2A Tudor 18µM, BAZ2B inh inconclusive (no result: G9a block)
COc1cccc(Cn2ncc3c4sc(C)cc4n(C)c3c2=O)c1	none (no result: TDP1 block, HP1b chromo inh, G9a block, Sfp PPTase inh, BAZ2B inh)
O=C(CN(c1ccc(Cl)cc1)S(=O)(=O)c1ccc(Cl)c([N+](=O)[O-])c1)NCCc1ccccc1	G9a block 50µM

Assay outcomes from PubChem BioAssay.
